Test system: human monocyte-derived macrophages (polarized)
Experiment: cell shape (eccentricity) Z-score vs DMSO control; higher = more elongated, M2-like morphology
Conditions: 5 µM; 24 h; macrophage state: M1-polarized (IFNg + TNFa), cytokines present during treatment
Description: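 Primary-screen hits were rescreened on polarized hMDMs with the differentiating cytokines (IL-4 + IL-13 or IFNg + TNFa) kept in the medium during treatment with compound at 5 uM for 24 h. The eccentricity Z-score vs DMSO wells is averaged over experiments.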

Row | SMILES | cell shape (Z-score)
1 | CCC[C@H](N[C@@H](C)C(=O)N1[C@H](C(=O)O)C[C@@H]2CCCC[C@@H]21)C(=O)OCC | -1.48
2 | COc1cc(C(=O)N2CCC(N3CCN(C)CC3)CC2)ccc1Nc1ncc2c(n1)N(C)c1ccccc1C(=O)N2C | -5.99
3 | COc1cc(OC)c(/C=C/S(=O)(=O)Cc2ccc(OC)c(NCC(=O)O)c2)c(OC)c1 | -2.86
4 | CC[C@]1(O)C[C@@H]2CN(CCc3c([nH]c4ccccc34)[C@@](C(=O)OC)(c3cc4c(cc3OC)N(C)[C@H]3[C@@](O)(C(=O)OC)[C@H](OC(C)=O)[C@]5(CC)C=CCN6CC[C@]43[C@@H]65)C2)C1 | 6.51
5 | C[C@@H](Oc1cc(-c2cnn(C3CCNCC3)c2)cnc1N)c1c(Cl)ccc(F)c1Cl | 7.6
6 | O=C(OC1C=C(CO)C2C(OC3OC(CO)C(O)C(O)C3O)OC=CC12O)c1ccc(O)cc1 (stereo not given) | 3.32
7 | O=S(=O)(c1cccc2cnccc12)N1CCCNCC1 | -0.217
8 | CCn1c(=O)c2c(nc(/C=C/c3ccc(OC)c(OC)c3)n2C)n(CC)c1=O | 3.19
9 | Nc1nc(Nc2ccc3c(c2)CCC(N2CCCC2)CC3)nn1-c1cc2c(nn1)-c1ccccc1CCC2 (stereo not given) | -4.94
10 | C=C1C(=O)O[C@H]2C3=C(C)C[C@H](OC(C)=O)C[C@]3(C)CC[C@@H]12 | -1.91
11 | Clc1ccc(C(Cn2ccnc2)OCc2ccsc2Cl)c(Cl)c1 (stereo not given) | -4.98
12 | COc1cc2ncnc(Nc3ccc(F)c(Cl)c3)c2cc1OCCCN1CCOCC1 | -0.66
13 | CC(C)c1ccccc1Cc1cc(C(=O)Nc2ccc(S(=O)(=O)c3ccccc3C(C)(C)C)cc2)c(O)c(O)c1O | -2.24
14 | CCOC(=O)N[C@@H]1CC[C@@H]2[C@@H](C1)C[C@H]1C(=O)O[C@H](C)[C@H]1[C@H]2/C=C/c1ccc(-c2cccc(F)c2)cn1 | 5.58
15 | CCCCCCOc1ccccc1C(N)=O | 3.38
16 | Cc1onc(-c2ccccc2)c1-c1ccc(S(N)(=O)=O)cc1 | 7.67
17 | O=Nc1c(-c2c(O)[nH]c3cc(Br)ccc23)[nH]c2ccccc12 | -13.2
18 | Cn1c2ccccc2c2c3c(c4c5ccccc5n(CCC#N)c4c21)CNC3=O | 4.83
19 | Cc1ccc(S(=O)(=O)OCC(=O)Nc2ccc(C(=O)O)c(O)c2)cc1 | -2.63
20 | C=CCn1c(=O)c2cnc(Nc3ccc(N4CCN(C)CC4)cc3)nc2n1-c1cccc(C(C)(C)O)n1 | 5.45
21 | O=c1cc(-c2ccc(O)cc2)oc2cc(O)cc(O)c12 | 0.0357
22 | O=c1ncccn1[C@@H]1O[C@H](CO)[C@@H](O)[C@H]1O | -0.513

Same assay, conditions: 5 µM; 24 h; macrophage state: M2-polarized (IL-4 + IL-13), cytokines present during treatment

Row | SMILES | cell shape (Z-score)
23 | OC(CN1CCNCC1)Cn1c2ccc(Br)cc2c2cc(Br)ccc21 (stereo not given) | -13.7
24 | Oc1ccc(/C=C/c2cc(O)cc(O)c2)cc1 | -0.6
25 | COC(=O)Nc1nc2ccc(SC(C)C)cc2[nH]1 | 0.135
26 | CN(C)c1ccc(C(=C2C=CC(=[N+](C)C)C=C2)c2ccc(N(C)C)cc2)cc1 | -9.83
27 | Cc1cc(CC(C)CC(C)(C)C)n(O)c(=O)c1 (stereo not given) | 0.506
28 | C=C(NC(=O)C(=C)NC(=O)c1csc(C2=N[C@@H]3c4csc(n4)[C@H]4NC(=O)c5csc(n5)[C@H]([C@](C)(O)[C@@H](C)O)NC(=O)[C@H]5CSC(=N5)/C(=C/C)NC(=O)[C@H]([C@@H](C)O)NC(=O)c5csc(n5)[C@]3(CC2)NC(=O)[C@H](C)NC(=O)C(=C)NC(=O)[C@H](C)NC(=O)[C@H]([C@@H](C)CC)N[C@@H]2C=Cc3c([C@H](C)O)cc(nc3[C@H]2O)C(=O)O[C@@H]4C)n1)C(N)=O | -11
29 | CC(=O)O[C@@H]1C[C@H]2C(C)(C)C(=O)CC[C@]2(C)[C@H]2CC[C@@]3(C)[C@H](c4ccoc4)OC(=O)[C@H]4O[C@]43[C@@]21C | -5.73
30 | C[C@H]1CN([C@@H](C)CO)C(=O)Cc2cc(NC(=O)CCC(F)(F)F)ccc2O[C@H]1CN(C)S(=O)(=O)c1ccc(Cl)cc1 | -11
31 | CN[C@H]1CC[C@@H](c2ccc(Cl)c(Cl)c2)c2ccccc21 | -4.29
32 | O=C1c2ccccc2-c2nc3nonc3nc21 | -2.4
33 | COC(=O)Nc1nc2cc(Sc3ccccc3)ccc2[nH]1 [Fenbendazole] | -14.3
34 | Cc1ccc(O)c(N=Nc2ccccc2)n1 | -1.32
35 | COc1ccc(C(=O)CC2(O)C(=O)Nc3c(Cl)ccc(Cl)c32)cc1 (stereo not given) | -16.1
36 | CN1c2ccccc2C(=O)N2CCc3c([nH]c4ccccc34)[C@@H]21 | -7.76
37 | NC(N)=Nc1nc(CSCC/C(N)=N/S(N)(=O)=O)cs1 | 0.285
38 | C=C1C(=O)O[C@@H]2C3=C(C)CC[C@]34O[C@@H](C[C@@H]4C)[C@H]12 | 13
39 | COc1cc(O)c2c(=O)c(OC)c(-c3ccc(OC)c(OC)c3)oc2c1 | -8.25
40 | Oc1ccc(-c2nc(-c3ccc(F)cc3)c(-c3ccncc3)[nH]2)cc1 | -2.38

Reference: the supplement of paper PMC7858590
